HepG2 tox: qHTS for Inhibitors of TGF-b: Cytotox Counterscreen | 410,000 tested, 0.76% active | HepG2 CAGA-GFP viability, ATP luminescence, 18 h | Potency, µM (doses to about 46.1 µM), usual class: cytotoxic | AID 588856, 2011
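HepG2 CAGA-GFP cells (1000/well, DMEM with 1% FBS) received compound, then TGF-beta at 500 pg/mL final, and were incubated 18 hours at 37 degrees C. Viability was read by CellTiter-Glo luminescence. Media-only wells were set as complete cell-killing and DMSO as no toxicity.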
TDP1 inh: qHTS Assay for Inhibitors of Tyrosyl-DNA Phosphodiesterase (TDP1); recombinant TDP1, AlphaScreen DNA substrate cleavage; Potency, µM (top dose mostly 130 µM), usual class: inhibitors; 350,000 tested, 0.28% active; also: nearly all actives have a fitted effect of over 40% in size
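E. coli-derived human Tdp1, 1 nM final. Cpd preinc 15 min RT; substrate 15 nM final, 5 min RT; AS bead mix 10 ug/ml final, 10 min RT. Signal loss = tyrosine-FITC cleavage. No-enzyme wells = max signal.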
DT40 TDP1 CPT: qHTS for Inhibitors of human tyrosyl-DNA phosphodiesterase 1 (TDP1): qHTS in cells in presence of CPT. chicken DT40 Tdp1-/-;hTDP1 cells + 20 nM CPT, ATP luminescence, 48 h. Potency, µM (titrated, usually from 46.2 µM), usual class: inhibitors. 420,000 tested, 12% active; also: nearly all actives have a fitted effect of over 55% in size
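Chicken DT40 Tdp1-/- cells stably complemented with human TDP1 were seeded at 400 cells/well in medium containing 20 nM camptothecin, exposed to pin-transferred compounds, and grown at 37 °C for at least 48 hr. Viability was read as ATP luminescence.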
TGFb SMAD3 inh: qHTS for Inhibitors of TGF-b | HepG2 CAGA-GFP TGF-b/SMAD3 reporter, GFP fluorescence, 18 h; TGF-beta stimulated, 500 pg/mL final | Potency, µM (series often up to 46.1 µM), hits mostly inhibitors | 410,000 tested, 1.2% active; also: nearly all actives have a fitted effect of over 65% in size
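Inhibition of TGF-beta-driven CAGA-GFP reporter expression in HEPG2 cells is measured by cellular GFP fluorescence after 18 h stimulation with 500 pg/mL recombinant TGF-beta in 1% FBS medium at 37 degrees C.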
IL-1B inflam inh: qHTS for Inhibitors of Inflammasome Signaling: IL-1-beta AlphaLISA Primary Screen; 360,000 tested, 4.7% active; activity change, % at 57.5 µM; THP-1 LPS/ATP IL-1B secretion, AlphaLISA, 16 h; stronger effect = lower value; in the data active = activity change below about -50%; inconclusive = mostly about -30% to -49%
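Secreted IL-1B measured by AlphaLISA bead assay after 16 h compound exposure of THP-1 cells; compounds (final up to 57.5 uM) added 1 h before LPS (250 ng/mL) and ATP (1.25 mM) stimulation; lower signal means less secretion.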
DT40 TDP1 no CPT: qHTS for Inhibitors of human tyrosyl-DNA phosphodiesterase 1 (TDP1): qHTS in cells in absence of CPT; DT40 Tdp1-/- hTDP1 cells, no CPT, ATP luminescence, 48 h; Potency, µM (highest dose often 46.2 µM), hits mostly inhibitors; 420,000 tested, 15% active; also: nearly all actives have a fitted effect of over 55% in size
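No-CPT arm: Tdp1-/-;hTDP1 DT40 cells (400/well) plus compounds, incubated ≥48 hr at 37 °C. Readout CellTiter-Glo luminescence.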
Large screens that a line does not name were inactive. Compounds with a hit are over-represented: about 19% of the library has one in this group of screens. Unless noted, calls follow the shape of the dose curve; as a rule, active = well fitted curve in the direction sought with a large enough effect; inconclusive = small, poorly fitted or top-dose-only effect, or another doubt; inactive = no such curve, though single readings can be large; an effect the other way counts as inactive or inconclusive.

CCOC(=O)C1=CN(Cc2cccc(-c3ccc4c(c3)OCO4)c2)S(=O)(=O)N(C)C1C (stereo not given)	DT40 TDP1 CPT inconclusive, DT40 TDP1 no CPT 23µM
COc1ccc(-n2ncc(S(=O)(=O)c3ccccc3)c2-c2ccc(Cl)cc2)cc1	DT40 TDP1 CPT 26µM, IL-1B inflam inh inconclusive, DT40 TDP1 no CPT 21µM
O=C(c1ccc2c(c1)N(Cc1cccc(Cl)c1)C(=O)c1ccccc1S2(=O)=O)N1CCN(c2ccccn2)CC1	DT40 TDP1 CPT inconclusive, DT40 TDP1 no CPT 13µM
CCn1cc(C(=O)O)c(=O)c2cnc(N3CCN(C(=S)NC(=O)c4ccc(Cl)cc4)CC3)nc21	IL-1B inflam inh inconclusive
O=C(Nc1c2c(nn1-c1ccc(Cl)cc1)CS(=O)(=O)C2)c1ccc(Br)cc1	DT40 TDP1 CPT 23.1µM, TGFb SMAD3 inh inconclusive, DT40 TDP1 no CPT 16.4µM (no result: IL-1B inflam inh)
CC1(Cc2ccc(OC(F)(F)F)cc2)C(=O)Nc2ccc(OC(F)(F)F)cc21 (stereo not given)	HepG2 tox 18µM, DT40 TDP1 CPT inconclusive, TGFb SMAD3 inh inconclusive, DT40 TDP1 no CPT inconclusive (no result: TDP1 inh)
Cc1cc2c(nc1C)CCCN2C[C@H](C)O/N=C1/[C@H]2O[C@@H]2[C@@H](O)[C@H]2[C@H]1CCn1c(=O)n(-c3ccccc3)c(=O)n12	none (no result: HepG2 tox, DT40 TDP1 CPT, TGFb SMAD3 inh, IL-1B inflam inh, DT40 TDP1 no CPT)
CCOc1ccccc1Nc1sc(C(=O)c2ccccc2)c(N)c1C(=O)Nc1ccccc1	DT40 TDP1 CPT 10µM, TGFb SMAD3 inh inconclusive, DT40 TDP1 no CPT 9.2µM (no result: IL-1B inflam inh)
C=CCn1c(SCCCc2ccccc2)nc2c1c(=O)[nH]c(=O)n2C	DT40 TDP1 CPT inconclusive, DT40 TDP1 no CPT 26µM
CC1=C([N+](=O)[O-])C(c2ccc3c(c2)OCO3)N(C)C(=O)N1C (stereo not given)	DT40 TDP1 CPT 8.2µM, DT40 TDP1 no CPT 20.6µM (no result: TDP1 inh)
CC(=O)CCn1cc([N+](=O)[O-])nc1C	none
N=C1/C(=C/c2ccco2)C(=O)N=C2SC(CC(=O)N3CCCC3)=NN12	TDP1 inh 20µM

Source: PubChem
